According to the supplement of paper PMC6378613:

Compound: Cc1ccc(-c2ccc3c(ccc4sc5c(c43)NC[C@@H](C)NC5=O)n2)cn1
Experiment: kinase activity remaining relative to vehicle control; higher = less inhibition
Procedure: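 In vitro radiometric kinase profiling of the MK2 inhibitor PF-3644022 at 0.1, 1 and 10 µM against a panel of kinases (MRC International Centre for Kinase Profiling, Dundee). Read-out is % kinase activity remaining relative to the vehicle control, mean of n=2.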

UniProt P12931, sequence (P12931 whole entry, looked up): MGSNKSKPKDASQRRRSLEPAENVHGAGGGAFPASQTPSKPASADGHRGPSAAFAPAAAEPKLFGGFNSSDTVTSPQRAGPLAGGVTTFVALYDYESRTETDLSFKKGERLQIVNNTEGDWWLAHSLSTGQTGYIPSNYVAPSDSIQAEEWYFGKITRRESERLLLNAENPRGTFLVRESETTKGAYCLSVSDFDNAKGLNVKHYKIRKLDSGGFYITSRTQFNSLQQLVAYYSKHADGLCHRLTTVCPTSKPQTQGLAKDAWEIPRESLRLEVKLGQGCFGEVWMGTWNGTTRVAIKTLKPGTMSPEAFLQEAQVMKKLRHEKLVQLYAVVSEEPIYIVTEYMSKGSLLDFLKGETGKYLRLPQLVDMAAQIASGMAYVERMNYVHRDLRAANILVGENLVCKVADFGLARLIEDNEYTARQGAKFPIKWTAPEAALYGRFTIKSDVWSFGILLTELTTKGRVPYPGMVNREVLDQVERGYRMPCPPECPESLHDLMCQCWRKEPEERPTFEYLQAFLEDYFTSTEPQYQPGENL
UniProt Q8IYT8, sequence (Q8IYT8 whole entry, looked up): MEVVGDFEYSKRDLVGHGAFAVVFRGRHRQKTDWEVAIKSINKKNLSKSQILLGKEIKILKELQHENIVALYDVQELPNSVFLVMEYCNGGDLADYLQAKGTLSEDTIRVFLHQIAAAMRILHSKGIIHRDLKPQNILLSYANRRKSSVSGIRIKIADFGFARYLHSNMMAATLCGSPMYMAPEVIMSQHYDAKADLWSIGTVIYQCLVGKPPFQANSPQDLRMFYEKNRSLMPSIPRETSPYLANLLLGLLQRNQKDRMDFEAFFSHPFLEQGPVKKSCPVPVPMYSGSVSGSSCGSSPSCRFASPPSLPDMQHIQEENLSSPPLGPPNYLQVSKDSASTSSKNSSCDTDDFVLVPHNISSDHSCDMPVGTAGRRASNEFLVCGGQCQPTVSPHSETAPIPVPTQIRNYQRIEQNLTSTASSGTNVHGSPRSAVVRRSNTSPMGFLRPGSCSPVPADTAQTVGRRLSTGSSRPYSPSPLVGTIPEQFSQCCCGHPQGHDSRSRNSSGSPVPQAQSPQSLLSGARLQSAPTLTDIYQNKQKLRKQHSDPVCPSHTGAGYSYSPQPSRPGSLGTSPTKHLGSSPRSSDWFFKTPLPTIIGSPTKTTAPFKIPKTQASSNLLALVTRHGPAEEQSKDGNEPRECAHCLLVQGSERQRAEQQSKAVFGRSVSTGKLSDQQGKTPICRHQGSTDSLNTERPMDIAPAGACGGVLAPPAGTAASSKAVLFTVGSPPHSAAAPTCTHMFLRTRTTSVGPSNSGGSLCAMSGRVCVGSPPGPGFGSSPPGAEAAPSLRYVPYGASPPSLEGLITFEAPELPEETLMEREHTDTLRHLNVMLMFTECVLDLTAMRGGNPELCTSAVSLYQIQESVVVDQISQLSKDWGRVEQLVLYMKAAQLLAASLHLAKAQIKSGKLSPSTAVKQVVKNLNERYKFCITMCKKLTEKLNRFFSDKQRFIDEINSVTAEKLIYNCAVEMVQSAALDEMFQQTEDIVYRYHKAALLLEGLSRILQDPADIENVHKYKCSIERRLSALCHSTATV
UniProt Q9P289, sequence (Q9P289 whole entry, looked up): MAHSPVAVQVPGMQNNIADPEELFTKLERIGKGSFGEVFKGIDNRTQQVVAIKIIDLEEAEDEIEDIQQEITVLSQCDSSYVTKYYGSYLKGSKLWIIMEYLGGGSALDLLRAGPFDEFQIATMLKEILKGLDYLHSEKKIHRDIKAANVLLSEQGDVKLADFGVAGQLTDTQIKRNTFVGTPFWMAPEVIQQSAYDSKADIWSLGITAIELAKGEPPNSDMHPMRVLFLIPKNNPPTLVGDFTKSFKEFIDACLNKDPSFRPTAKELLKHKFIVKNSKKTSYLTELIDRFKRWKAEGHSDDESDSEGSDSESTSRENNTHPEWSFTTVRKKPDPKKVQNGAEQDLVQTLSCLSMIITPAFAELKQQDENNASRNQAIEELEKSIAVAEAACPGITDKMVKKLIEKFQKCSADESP
UniProt Q9P0L2, sequence (Q9P0L2 whole entry, looked up): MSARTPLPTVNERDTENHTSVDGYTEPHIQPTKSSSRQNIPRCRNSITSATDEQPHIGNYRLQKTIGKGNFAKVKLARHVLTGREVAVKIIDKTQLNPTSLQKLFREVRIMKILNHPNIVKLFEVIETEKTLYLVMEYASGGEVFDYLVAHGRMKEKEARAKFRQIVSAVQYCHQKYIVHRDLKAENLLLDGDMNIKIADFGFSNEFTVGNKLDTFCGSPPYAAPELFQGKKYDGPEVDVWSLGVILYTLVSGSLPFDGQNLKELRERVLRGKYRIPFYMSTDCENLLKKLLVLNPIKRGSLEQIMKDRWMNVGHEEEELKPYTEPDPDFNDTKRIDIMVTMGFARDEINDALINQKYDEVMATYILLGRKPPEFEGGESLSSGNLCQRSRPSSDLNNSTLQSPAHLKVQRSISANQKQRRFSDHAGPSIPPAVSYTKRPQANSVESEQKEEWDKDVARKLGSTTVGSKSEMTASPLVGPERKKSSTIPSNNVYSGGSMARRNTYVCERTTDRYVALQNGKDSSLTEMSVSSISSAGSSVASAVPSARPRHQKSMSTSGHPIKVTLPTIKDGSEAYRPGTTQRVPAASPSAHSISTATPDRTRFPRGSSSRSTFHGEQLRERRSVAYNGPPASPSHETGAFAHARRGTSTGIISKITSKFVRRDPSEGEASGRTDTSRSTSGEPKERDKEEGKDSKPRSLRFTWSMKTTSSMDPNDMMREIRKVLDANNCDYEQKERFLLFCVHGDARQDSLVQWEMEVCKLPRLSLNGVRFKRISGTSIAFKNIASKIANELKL
UniProt Q9UKI8, sequence (Q9UKI8 whole entry, looked up): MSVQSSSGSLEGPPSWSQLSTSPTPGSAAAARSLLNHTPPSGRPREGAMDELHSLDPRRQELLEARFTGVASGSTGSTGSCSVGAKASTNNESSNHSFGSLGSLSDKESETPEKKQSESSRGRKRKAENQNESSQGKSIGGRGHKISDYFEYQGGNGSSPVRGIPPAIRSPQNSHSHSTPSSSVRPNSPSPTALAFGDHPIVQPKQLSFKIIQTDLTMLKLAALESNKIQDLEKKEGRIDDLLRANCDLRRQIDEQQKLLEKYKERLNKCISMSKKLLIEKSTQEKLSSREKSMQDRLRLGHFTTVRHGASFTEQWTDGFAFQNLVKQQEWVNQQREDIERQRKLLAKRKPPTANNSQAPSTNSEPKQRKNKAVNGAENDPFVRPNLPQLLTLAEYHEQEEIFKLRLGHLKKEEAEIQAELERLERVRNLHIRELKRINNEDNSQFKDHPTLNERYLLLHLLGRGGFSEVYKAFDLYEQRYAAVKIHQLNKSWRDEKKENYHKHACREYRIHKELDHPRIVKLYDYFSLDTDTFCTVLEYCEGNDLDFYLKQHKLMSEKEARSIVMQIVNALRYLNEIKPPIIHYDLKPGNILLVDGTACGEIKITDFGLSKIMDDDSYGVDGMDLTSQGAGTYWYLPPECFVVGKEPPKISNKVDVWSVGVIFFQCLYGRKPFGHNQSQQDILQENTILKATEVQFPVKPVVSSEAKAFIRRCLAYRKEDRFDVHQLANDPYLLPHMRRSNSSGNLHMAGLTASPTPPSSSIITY
UniProt P50750, sequence (P50750 whole entry, looked up): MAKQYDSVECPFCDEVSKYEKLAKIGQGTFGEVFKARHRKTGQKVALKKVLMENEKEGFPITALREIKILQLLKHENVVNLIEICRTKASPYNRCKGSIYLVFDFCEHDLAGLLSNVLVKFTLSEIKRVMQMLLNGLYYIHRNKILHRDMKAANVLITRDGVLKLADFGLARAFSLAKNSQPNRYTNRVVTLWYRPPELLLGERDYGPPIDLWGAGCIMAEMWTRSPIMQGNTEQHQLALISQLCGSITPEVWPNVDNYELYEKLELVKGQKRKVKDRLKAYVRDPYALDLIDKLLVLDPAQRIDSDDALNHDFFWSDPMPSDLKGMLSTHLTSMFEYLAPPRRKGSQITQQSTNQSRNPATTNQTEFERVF
UniProt Q7KZI7, sequence (Q7KZI7 whole entry, looked up): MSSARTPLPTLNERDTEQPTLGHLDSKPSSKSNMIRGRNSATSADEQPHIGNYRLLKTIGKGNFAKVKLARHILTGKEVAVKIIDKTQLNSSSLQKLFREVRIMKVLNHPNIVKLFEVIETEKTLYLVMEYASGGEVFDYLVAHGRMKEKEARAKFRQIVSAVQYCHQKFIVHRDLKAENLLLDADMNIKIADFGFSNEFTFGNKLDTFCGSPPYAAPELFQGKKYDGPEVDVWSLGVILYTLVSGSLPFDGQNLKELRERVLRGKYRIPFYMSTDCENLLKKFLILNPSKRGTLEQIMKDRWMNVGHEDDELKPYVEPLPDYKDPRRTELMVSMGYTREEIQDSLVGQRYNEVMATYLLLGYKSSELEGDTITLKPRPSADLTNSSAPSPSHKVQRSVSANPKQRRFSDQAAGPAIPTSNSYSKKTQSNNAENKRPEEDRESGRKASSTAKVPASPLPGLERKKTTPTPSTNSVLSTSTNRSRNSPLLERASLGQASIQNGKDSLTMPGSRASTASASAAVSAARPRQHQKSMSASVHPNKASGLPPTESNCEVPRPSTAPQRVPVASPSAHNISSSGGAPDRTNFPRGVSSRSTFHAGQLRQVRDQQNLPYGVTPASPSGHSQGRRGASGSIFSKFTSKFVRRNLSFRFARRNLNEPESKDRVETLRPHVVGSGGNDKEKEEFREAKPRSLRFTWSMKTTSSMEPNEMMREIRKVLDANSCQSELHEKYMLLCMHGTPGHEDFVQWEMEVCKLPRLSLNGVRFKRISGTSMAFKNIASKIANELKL
UniProt P52564, sequence (P52564 whole entry, looked up): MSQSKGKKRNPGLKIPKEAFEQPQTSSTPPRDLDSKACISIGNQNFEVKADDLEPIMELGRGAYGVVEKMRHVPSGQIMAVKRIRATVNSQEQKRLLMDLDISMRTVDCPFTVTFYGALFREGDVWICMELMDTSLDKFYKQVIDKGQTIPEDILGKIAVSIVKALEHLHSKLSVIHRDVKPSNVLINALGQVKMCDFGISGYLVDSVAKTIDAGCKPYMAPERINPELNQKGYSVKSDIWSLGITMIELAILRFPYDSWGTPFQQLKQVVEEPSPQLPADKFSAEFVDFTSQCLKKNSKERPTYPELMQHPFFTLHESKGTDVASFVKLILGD

Row | Target | kinase activity remaining (inhibitor concentration 0.1 µM) | kinase activity remaining (inhibitor concentration 1 µM) | kinase activity remaining (inhibitor concentration 10 µM)
1 | EPH-B2 | 99% | 110% | 111%
2 | BRSK2 (UniProt Q8IWQ3) | 77% | 32% | 8%
3 | NEK2a (UniProt P51955) | 108% | 99% | 88%
4 | IGF-1R | 101% | 108% | 114%
5 | MLK1 (UniProt P80192) | 99% | 95% | 60%
6 | CDK9-Cyclin T1 (UniProt P50750) | 109% | 96% | 51%
7 | PAK4 (UniProt O96013) | 103% | 88% | 82%
8 | HIPK2 (UniProt Q9H2X6) | 123% | 113% | 78%
9 | TESK1 (UniProt Q15569) | 112% | 111% | 101%
10 | TrkA (UniProt P04629) | 121% | 100% | 83%
11 | NUAK1 (UniProt O60285) | 112% | 102% | 58%
12 | MKK2 (UniProt P36507) | 113% | 108% | 79%
13 | MINK1 (UniProt Q8N4C8) | 98% | 97% | 40%
14 | IR | 123% | 125% | 133%
15 | ULK2 (UniProt Q8IYT8) | 109% | 121% | 54%
16 | TTK (UniProt P33981) | 117% | 101% | 84%
17 | DYRK1A (UniProt Q13627) | 80% | 31% | 8%
18 | AMPK (hum) | 68% | 21% | 6%
19 | IRR (UniProt P14616) | 99% | 79% | 53%
20 | CHK2 (UniProt O96017) | 112% | 51% | 9%

Row | Target | kinase activity remaining (inhibitor concentration 0.1 µM) | kinase activity remaining (inhibitor concentration 1 µM) | kinase activity remaining (inhibitor concentration 10 µM)
21 | WNK1 (UniProt Q9H4A3) | 113% | 108% | 119%
22 | TLK1 (UniProt Q9UKI8) | 113% | 107% | 100%
23 | CK1 delta | 96% | 96% | 92%
24 | ERK8 (UniProt Q8TD08) | 96% | 79% | 38%
25 | p38 beta MAPK | 118% | 126% | 117%
26 | EIF2AK3 (UniProt Q9NZJ5) | 114% | 101% | 73%
27 | JNK3 (UniProt P53779) | 120% | 104% | 102%
28 | PHK | 110% | 91% | 86%
29 | DYRK3 (UniProt O43781) | 111% | 84% | 40%
30 | RIPK2 (UniProt O43353) | 93% | 94% | 39%
31 | MST4 (UniProt Q9P289) | 99% | 101% | 91%
32 | HER4 (UniProt Q15303) | 92% | 105% | 99%
33 | SIK3 (UniProt Q9Y2K2) | 98% | 99% | 73%
34 | HIPK3 (UniProt Q9H422) | 112% | 108% | 96%
35 | MKK6 (UniProt P52564) | 95% | 98% | 91%
36 | FGF-R1 | 95% | 91% | 68%
37 | RSK1 (UniProt Q15418) | 106% | 100% | 76%
38 | EF2K | 106% | 97% | 85%
39 | EPH-A4 | 99% | 103% | 78%
40 | PAK2 (UniProt Q13177) | 102% | 103% | 93%

Row | Target | kinase activity remaining (inhibitor concentration 0.1 µM) | kinase activity remaining (inhibitor concentration 1 µM) | kinase activity remaining (inhibitor concentration 10 µM)
41 | CSK (UniProt P41240) | 117% | 111% | 106%
42 | SGK1 (UniProt O00141) | 116% | 112% | 112%
43 | TAO1 | 109% | 98% | 70%
44 | Src (UniProt P12931) | 110% | 116% | 100%
45 | MAP4K3 (UniProt Q8IVH8) | 98% | 72% | 41%
46 | IKK beta | 115% | 109% | 101%
47 | MARK1 (UniProt Q9P0L2) | 116% | 107% | 93%
48 | CK2 | 100% | 97% | 93%
49 | PKA | 109% | 119% | 108%
50 | HIPK1 (UniProt Q86Z02) | 111% | 104% | 130%
51 | ERK2 (UniProt P28482) | 102% | 84% | 81%
52 | p38 delta MAPK | 108% | 103% | 94%
53 | SRPK1 (UniProt Q96SB4) | 89% | 63% | 19%
54 | CLK2 (UniProt P49760) | 86% | 43% | 9%
55 | IRAK4 (UniProt Q9NWZ3) | 94% | 62% | 24%
56 | ERK1 (UniProt P27361) | 111% | 108% | 112%
57 | MARK2 (UniProt Q7KZI7) | 116% | 113% | 95%
58 | MNK1 (UniProt Q9BUB5) | 105% | 103% | 83%
59 | NEK6 (UniProt Q9HC98) | 109% | 96% | 66%
60 | ASK1 (UniProt Q99683) | 106% | 80% | 10%
